Measurements from PubChem BioAssay (Tox21).
Where “and” joins values, the source holds several entries; their conditions need not be identical. Identical values can stand only once. Records with an inconclusive call do not appear. The source holds several records for some structures; these can differ, active in one and inactive in another. Calls of active or inactive are those of the source. Unless noted, the call rests on the fitted dose curve; in most records, active means well fitted curve in the direction sought with a large enough effect in the repeat runs; inconclusive means weak or mixed curves; inactive means no such curve, though single readings can be large; an effect the other way counts as inactive or inconclusive.

Legend:
[1] = qHTS assay for small molecule agonists of the p53 signaling pathway (AID 651631; calls by dose curve; further: nearly all actives have a fitted effect of over 15% in size; further: potency means the concentration at half of the fitted maximal effect)
Procedure, shortened: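 Quantitative high-throughput format: 4,000 p53RE-bla HCT-116 cells/well, 5 h pre-incubation, 16 h compound exposure at 37 °C, 2 h room-temperature substrate step, fluorescence intensity measured.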

[2] = qHTS assay for small molecules that induce genotoxicity in human embryonic kidney cells expressing luciferase-tagged ATAD5 (AID 651632); further: nearly all actives have a fitted effect of over 15% in size
Procedure, shortened: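 Increased luciferase signal from ATAD5-tagged reporter cells indicates DNA-damage-driven ATAD5 induction. HEK293T cells are treated for 16 hr at 37C before detection with Amplite.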

[3] = qHTS assay for small molecule agonists of the p53 signaling pathway - cell viability (AID 651633; calls by dose curve; further: nearly all actives have a fitted effect of over 30% in size; further: potency means the concentration at half of the fitted maximal effect)
Procedure, shortened: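 p53RE-bla cells, seeded at 4,000 per well and rested 5 h at 37 C/5% CO2, received compounds in DMSO for 16 h at 37 C. CellTiter-Glo was then added, and luminescence was read after 30 min at room temperature to gauge cytotoxicity.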

[4] = qHTS assay for small molecules that induce genotoxicity in human embryonic kidney cells expressing luciferase-tagged ATAD5 - cell viability (AID 651634; calls by dose curve; further: nearly all actives have a fitted effect of over 25% in size)
Procedure, shortened: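 Cytotoxicity counterscreen in HEK293T cells bearing an ATAD5-luciferase reporter: live-cell protease activity measured by CellTiter-Fluor fluorescence after 15.5 hr compound exposure.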

[5] = qHTS assay for small molecule disruptors of the mitochondrial membrane potential - cell viability (AID 720634; calls by dose curve;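 further: human HepG2 liver cancer cells; series mostly up to about 83 µM; nearly all actives have a fitted effect of over 20% in size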)
Procedure, shortened: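 After overnight attachment at 37 C, HepG2 cells received compound or DMSO vehicle for 1 hr. Viability is then taken from ATP-driven luminescence following a 30 min room-temperature CellTiter-Glo step.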

[6] = qHTS assay for small molecule disruptors of the mitochondrial membrane potential (AID 720635); further: potency means the concentration at half of the fitted maximal effect
Procedure, shortened: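 HepG2 cells (2,000/well) attached overnight at 37C, then took compound for 1 hr at 37C, 5% CO2. Mito-MPS dye was added for 30 min; fluorescence was read at 490/535 nm (monomers) and 540/590 nm (aggregates).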

[7] = qHTS assay to test for compound auto fluorescence at 590 nm (red) in HepG2 cells (AID 720674)
Procedure, shortened: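 Intrinsic compound fluorescence in the red window (Ex/Em 540/590 nm) is measured in attached HepG2 cells exposed for 1 hr, DMSO vehicle as baseline, benchmarked to Rose Bengal sodium.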

[8] = qHTS assay to test for compound auto fluorescence at 535 nm (green) in HepG2 cells (AID 720675)
[9] = qHTS assay to test for compound auto fluorescence at 460 nm (blue) in HEK293 cells (AID 720678)
Procedure, shortened: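 Blue read-out at excitation 405 nm and emission 460 nm follows overnight compound exposure of HEK293 cells at 37C in 5% CO2. Activity is given as auto fluorescence equivalency to triamterene.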

[10] = qHTS assay to test for compound auto fluorescence at 590 nm (red) in HEK293 cells (AID 720679)
Procedure, shortened: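 Red channel, Ex/Em 540/590nm; signal expressed as equivalency to Rose Bengal sodium. HEK293, 2,000 cells/well, 10% dialyzed FBS; 23 nL compound pinned after 4-5 hr attachment; overnight 37C/5% CO2 before reading.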

[11] = qHTS assay to test for compound auto fluorescence at 535 nm (green) in HEK293 cells (AID 720680)
[12] = qHTS assay to test for compound auto fluorescence at 460 nm (blue) in HEK293 cell free culture (AID 720681)
Procedure, shortened: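 Test compounds were pinned into cell-free culture medium (DMEM with 10% FBS) and fluorescence was read directly at Ex/Em 405/460 nm. Signals were expressed as fluorescence equivalents of triamterene, with DMSO vehicle as control.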

[13] = qHTS assay to test for compound auto fluorescence at 535 nm (green) in HEK293 cell free culture (AID 720682)
Procedure, shortened: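 Measurement is a direct plate read of green fluorescence (485 nm in, 535 nm out) after compound addition to serum-supplemented DMEM lacking cells, with fluorescein used to express intensities.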

[14] = qHTS assay to test for compound auto fluorescence at 590 nm (red) in HEK293 cell free culture (AID 720683)
Procedure, shortened: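 Tox21 10K library compounds were pinned into cell-free DMEM with 10% FBS and fluorescence was read at excitation 540 nm. Activity is expressed as Rose Bengal sodium equivalency.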

[15] = qHTS assay to test for compound auto fluorescence at 590 nm (red) in HepG2 cell free culture (AID 720684)
Procedure, shortened: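 Measured in medium alone (MEM containing 10% FBS) following pintool addition of compound; emission at 590 nm with 540 nm excitation, referenced to Rose Bengal sodium.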

[16] = qHTS assay to test for compound auto fluorescence at 460 nm (blue) in HepG2 cell free culture (AID 720685)
Procedure, shortened: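 Compound (23 nL) or DMSO pinned into cell-free MEM with 10% FBS; blue fluorescence read at 405/460 nm excitation/emission, expressed as auto-fluorescence equivalency to triamterene.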

[17] = qHTS assay to test for compound auto fluorescence at 535 nm (green) in HepG2 cell free culture (AID 720686)
[18] = qHTS assay to test for compound auto fluorescence at 460 nm (blue) in HepG2 cells (AID 720687)
Procedure, shortened: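 Cells (2,000/well in MEM with 10% FBS) attached overnight at 37 C, then were exposed to compound or DMSO for 1 hr at 37 C, 5% CO2. Fluorescence read at Ex/Em 405/460 nm, expressed as triamterene-equivalent signal.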

[19] = molecular target: Glucocorticoid receptor (Homo sapiens) (UniProt P04150); experiment: qHTS assay to identify small molecule agonists of the glucocorticoid receptor (GR) signaling pathway (AID 720691; active means well fitted activation curve with a large enough effect in the signal ratio in the repeat runs, not every such curve was filed as active; the % refers to the signal ratio)
Chain of Glucocorticoid receptor (Homo sapiens) (P04150 whole entry, looked up): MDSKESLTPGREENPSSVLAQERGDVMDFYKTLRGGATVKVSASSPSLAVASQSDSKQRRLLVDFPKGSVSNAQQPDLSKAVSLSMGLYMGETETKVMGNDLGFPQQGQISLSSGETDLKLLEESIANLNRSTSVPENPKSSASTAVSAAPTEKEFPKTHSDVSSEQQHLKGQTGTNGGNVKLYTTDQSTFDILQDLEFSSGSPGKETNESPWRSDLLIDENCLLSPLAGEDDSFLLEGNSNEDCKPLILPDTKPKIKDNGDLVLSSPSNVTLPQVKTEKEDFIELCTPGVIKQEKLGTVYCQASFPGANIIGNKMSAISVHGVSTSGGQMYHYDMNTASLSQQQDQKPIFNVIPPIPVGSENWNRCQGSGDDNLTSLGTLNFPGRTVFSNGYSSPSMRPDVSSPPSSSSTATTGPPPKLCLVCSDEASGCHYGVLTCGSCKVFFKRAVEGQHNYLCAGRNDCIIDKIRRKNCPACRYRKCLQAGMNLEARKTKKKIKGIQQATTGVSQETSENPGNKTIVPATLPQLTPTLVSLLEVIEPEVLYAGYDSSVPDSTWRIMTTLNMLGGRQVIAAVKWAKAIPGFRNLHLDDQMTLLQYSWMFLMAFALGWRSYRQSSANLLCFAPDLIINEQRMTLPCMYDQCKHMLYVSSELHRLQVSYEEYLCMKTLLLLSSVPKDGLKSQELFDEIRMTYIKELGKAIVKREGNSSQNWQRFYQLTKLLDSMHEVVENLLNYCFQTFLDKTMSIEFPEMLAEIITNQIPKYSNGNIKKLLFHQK
Procedure, shortened: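 Agonist mode in a HeLa line carrying a GRE-controlled beta-lactamase reporter. Compounds act for 18 h at 37 C before a 2 h room-temperature FRET substrate step and fluorescence reading.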

[20] = molecular target: Glucocorticoid receptor (Homo sapiens) (UniProt P04150); experiment: qHTS assay to identify small molecule antagonists of the glucocorticoid receptor (GR) signaling pathway (AID 720692; active means well fitted inhibition curve with a large enough effect in the signal ratio in the repeat runs, not every such curve was filed as active; the % refers to the signal ratio; further: potency means the concentration at half of the fitted maximal effect)
Procedure, shortened: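 Cells plated, rested 4 h at 37 C/5% CO2; compounds in DMSO pin-transferred; dexamethasone added to 5 nM final; 18 h at 37 C; B/G FRET substrate added, 2 h room temperature; fluorescence measured.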
On the % scale 0 is the no-effect control and ±100 the full control effect.

Cc1cccc2cccnc12
inactive: Potency [1] | Potency [2] | Potency [3] | Potency [4] | Potency [5] | Potency [6] | Potency [7] | Potency [8] | Potency [9] | Potency [10] | Potency [11] | Potency [12] | Potency [13] | Potency [14] | Potency [15] | Potency [16] | Potency [17]

CC/C=C\CCCCCO
inactive: Potency [1] | Potency [2] | Potency [3] | Potency [4] | Potency [5] | Potency [6] | Potency [7] | Potency [8] | Potency [9] | Potency [10] | Potency [11] | Potency [12] | Potency [13] | Potency [14] | Potency [15] | Potency [16] | Potency [17] | Potency [18] | Potency [19] | Potency [20]

O=c1c(O)c(-c2ccc(O)cc2O)oc2cc(O)cc(O)c12
active: Potency [6] 22.9 µM
inactive: Potency [1] | Potency [2] | Potency [3] | Potency [4] | Potency [5] | Potency [7] | Potency [8] | Potency [9] | Potency [10] | Potency [11] | Potency [12] | Potency [13] | Potency [14] | Potency [15] | Potency [16] | Potency [17] | Potency [19] | Potency [20]

CCC(CC)(CC(=O)Nc1cccc(/C=C/c2nc(C3CCC3)cs2)c1)C(=O)O
inactive: Potency [1] | Potency [2] | Potency [3] | Potency [4] | Potency [5] | Potency [7] | Potency [8] | Potency [9] | Potency [10] | Potency [11] | Potency [12] | Potency [13] | Potency [14] | Potency [15] | Potency [16] | Potency [17] | Potency [18]
active: Potency [6] 27.8 µM

CN(C)Cc1ccccc1O
inactive: Potency [1] | Potency [2] | Potency [3] | Potency [4] | Potency [5] | Potency [6] | Potency [7] | Potency [8] | Potency [9] | Potency [10] | Potency [11] | Potency [12] | Potency [13] | Potency [14] | Potency [15] | Potency [16] | Potency [17] | Potency [18] | Potency [19]

OC[C@@H](O)[C@@H](O)CO
inactive: Potency [1] | Potency [2] | Potency [3] | Potency [4] | Potency [5] | Potency [6] | Potency [7] | Potency [8] | Potency [9] | Potency [10] | Potency [11] | Potency [12] | Potency [13] | Potency [14] | Potency [15] | Potency [16] | Potency [17] | Potency [18] | Potency [19]

CCCCC/C=C\C/C=C\CCCCCCCC(=O)O
inactive and 68.6 µM (active): Potency [1]
inactive: Potency [2] | Potency [4] | Potency [5] | Potency [6] | Potency [7] | Potency [8] | Potency [9] | Potency [10] | Potency [11] | Potency [12] | Potency [13] | Potency [14] | Potency [15] | Potency [16] | Potency [17] | Potency [18]
inactive and 54.5 µM (active): Potency [3]

CCCCCCCCCCCCCC[N+](C)(C)C
active: Potency [1] 21.1 µM | Potency [3] 26.6 µM | Potency [6] 17.6 µM and 13.2 µM and 6.85 µM | Potency [20] 15.5 µM
inactive: Potency [2] | Potency [4] | Potency [5] | Potency [7] | Potency [8] | Potency [9] | Potency [10] | Potency [11] | Potency [12] | Potency [13] | Potency [14] | Potency [15] | Potency [16] | Potency [17] | Potency [18]

O=c1[nH]c(=O)n([C@H]2C[C@H](O)[C@@H](CO)O2)cc1F
active: Potency [1] 0.944 µM | Potency [3] 0.211 µM
inactive: Potency [2] | Potency [4] | Potency [5] | Potency [6] | Potency [7] | Potency [8] | Potency [9] | Potency [10] | Potency [11] | Potency [12] | Potency [13] | Potency [14] | Potency [15] | Potency [16] | Potency [17] | Potency [18] | Potency [20]

Nc1ccc(C(=O)O)c(O)c1
inactive: Potency [1] | Potency [2] | Potency [3] | Potency [4] | Potency [5] | Potency [6] | Potency [7] | Potency [8] | Potency [9] | Potency [10] | Potency [11] | Potency [14] | Potency [15] | Potency [16] | Potency [17] | Potency [18] | Potency [19] | Potency [20]

COc1cccc(OC)c1C(=O)O
inactive: Potency [1] | Potency [2] | Potency [3] | Potency [4] | Potency [5] | Potency [6] | Potency [7] | Potency [8] | Potency [9] | Potency [10] | Potency [11] | Potency [12] | Potency [13] | Potency [14] | Potency [15] | Potency [16] | Potency [17] | Potency [19] | Potency [20]

CC(=O)Oc1cc2c(s1)CCN(C(C(=O)C1CC1)c1ccccc1F)C2 (stereo unspecified)
inactive: Potency [1] | Potency [2] | Potency [3] | Potency [4] | Potency [5] | Potency [6] | Potency [7] | Potency [8] | Potency [9] | Potency [11] | Potency [12] | Potency [13] | Potency [14] | Potency [15] | Potency [16] | Potency [17] | Potency [18] | Potency [19]

Cc1cc(C(C)(C)C)cc(C)c1CC1=NCCN1
inactive: Potency [1] | Potency [2] | Potency [3] | Potency [4] | Potency [5] | fluorescence, relative to Rose Bengal [7] 0.379% [at 18.6 µM] | fluorescence, % of fluorescein control [8] 0.0648% [at 18.6 µM] | fluorescence, % of triamterene [9] -0.0052% [at 18.6 µM] | fluorescence, % of fluorescein [11] 0.178% [at 18.6 µM] | fluorescence, % of fluorescent control [12] 0.0078% [at 18.6 µM] | activity change [13] 0.0172% [at 18.6 µM, stronger effect = higher value] | fluorescence, % of fluorescent control [14] 0.0411% [at 18.6 µM] | fluorescence, % of Rose Bengal [15] -0.207% [at 18.6 µM] | fluorescence, % of fluorescent control [16] 0.411% [at 18.6 µM] | Potency [19] | Potency [20]

CC(C)(C)C1CCC(=O)CC1
inactive: Potency [1] | Potency [2] | Potency [3] | Potency [4] | Potency [5] | Potency [7] | Potency [8] | Potency [9] | Potency [10] | Potency [11] | Potency [12] | Potency [14] | Potency [15] | Potency [16] | Potency [17] | Potency [18] | Potency [19]
